Laboratory results taken from PubChem BioAssay (Tox21).
Where “and” joins values, the source holds several entries; their conditions need not be identical. Equal entries are not always repeated. Inconclusive results are not listed. Where a structure was tested more than once in an assay, its records may differ in their call. Calls of active or inactive are those of the source. The call rests on the fitted dose curve; in most records, active means well fitted curve in the direction sought with a large enough effect in the repeat runs; inconclusive means weak or mixed curves; inactive means no such curve, though single readings can be large; an effect the other way counts as inactive or inconclusive.

Test system: not listed separately
Experiment: qHTS assay to identify aromatase inhibitors - cell viability counter screen (AID 743084);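 further: cells stimulated with testosterone during compound exposure; nearly all actives have a fitted effect of over 55% in size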; further: potency means the concentration at half of the fitted maximal effect
Details: MCF-7 aro ERE viability, CellTiter-Fluor, 24 h; series mostly up to 70.3 µM; activity change, negative = cytotoxicity: at the top concentration
On the % scale 0 is the no-effect control and ±100 the full control effect.

SMILES | activity change, negative = cytotoxicity | Potency
CC1CC(C)C(=O)C1=O (centres undefined) | -2.01% (inactive) | 
O=C=Nc1cccc(C(F)(F)F)c1 | -23.2% (inactive) | 
CCCCN1CCCC1C(=O)Nc1c(C)cc(C)cc1C (centres undefined) | 7.62% (inactive) | 
O=C(OCC(O)CO)c1ccccc1Nc1ccnc2cc(Cl)ccc12 (centres undefined) | -1.6% [at 32.5 µM] (inactive) | 
CCCCCCCCN | -3.63% (inactive) | 
O=Cc1c2ccccc2c(Cl)c2ccccc12 | 0.334% (inactive) | 
CCC=CC#N | 0.572% (inactive) | 
C=CC(=O)[O-].C=CC(=O)[O-].[Zn+2] | -27% (inactive) | 
CC(C)=CCC1C(=O)N(c2ccccc2)N(c2ccccc2)C1=O | -19.4% (inactive) | 
CO/N=C(/C(=O)N[C@@H]1C(=O)N2C(C(=O)O)=C(COC(N)=O)CS[C@H]12)c1ccco1 |  | inactive
C=C1CCC2CC1C2(C)C (centres undefined) | 0.722% (inactive) | 
Cc1ccc(OC(=O)c2ccccc2O)cc1 | -1.06% (inactive) | 
O=C(O)CCC(=O)C(=O)O |  | inactive
C=C1c2cccc(O)c2C(O)=C2C(=O)[C@]3(O)C(O)=C(C(N)=O)C(=O)[C@@H](N(C)C)[C@@H]3[C@@H](O)[C@H]12 | 0.415% [at 32.5 µM] (inactive) | 
CC(C)C=O | 0.371% [at 95 µM] (inactive) | 
CN1C(C(=O)Nc2ccccn2)=C(O)c2sccc2S1(=O)=O | 0.915% [at 32.5 µM] (inactive) | 
Cc1cscn1 | 20.2% (inactive) | 
CCC(OCCCOC)OC(C)=O (centres undefined) | 12.6% [at 95 µM] (inactive) | 
CC/C=C1/OC(=O)c2ccccc21 | 2.41% (inactive) | 

SMILES | activity change, negative = cytotoxicity | Potency
CCOC(=O)C1=C(C)NC(C)=C(C(=O)OC)C1c1cccc(Cl)c1Cl (centres undefined) | -4.89% (inactive) | 
COc1cc(N)c(Cl)cc1C(=O)NC1CCN(CCCOc2ccc(F)cc2)CC1OC (centres undefined) | -7.16% [at 32.5 µM] (inactive) | 
C=C(C)C(=O)OCCOCCOC(=O)C(=C)C | -1.4% (inactive) | 
CC(=O)Oc1ccc([N+](=O)[O-])cc1CCl |  | 27.3 µM (active)
O=C(Nc1cccc2c(=O)cc(-c3nn[nH]n3)oc12)c1ccc(OCCCCc2ccccc2)cc1 | -3.36% (inactive) | 
Cc1ccccc1N=C(N)Nc1ccccc1C | 2.11% (inactive) | 
CCOC(=O)OC(C)OC(=O)[C@@H]1N2C(=O)[C@@H](NC(=O)[C@H](N)c3ccccc3)[C@H]2SC1(C)C (some centres undefined) | 11.3% [at 32.5 µM] (inactive) | 
CC1=Nc2ccc3ccccc3c2C1(C)C | 7.5% (inactive) | 
CC(C)c1nc(CN(C)C(=O)N[C@H](C(=O)N[C@@H](Cc2ccccc2)C[C@H](O)[C@H](Cc2ccccc2)NC(=O)OCc2cncs2)C(C)C)cs1 |  | inactive and 23.7 µM (active)
CC1=C(CC=O)C(C)(C)CCC1 | 6.38% (inactive) | 
O=C(/C=C/c1ccccc1)OCCc1ccccc1 | 4.93% (inactive) | 
CN1C(=O)OC(C)(C)C1=O |  | inactive
CCN(CC)CCNC(=O)COc1ccc(OC)cc1 | 8.77% (inactive) | 
CC1CC(OC(=O)C(O)c2ccccc2)CC(C)(C)N1C (centres undefined) |  | inactive
Cc1ccc(CO)cc1 | 19.5% [at 95 µM] (inactive) | 
NC1[C@H]2CN(c3nc4c(cc3F)c(=O)c(C(=O)O)cn4-c3ccc(F)cc3F)C[C@@H]12 (some centres undefined) | 1.64% (inactive) | 
CC(CO)CO | 27.7% [at 95 µM] (inactive) | 
CC(C)(O)c1ccc(CNC(=O)c2cccnc2Oc2ccc3nonc3c2)cc1 | 10.1% (inactive) | 
CCCCCCCCCCC(=O)O | 2.17% [at 95 µM] (inactive) | 

Molecular target: Aryl hydrocarbon receptor (Homo sapiens) (UniProt P35869)
Experiment: qHTS assay to identify small molecule that activate the aryl hydrocarbon receptor (AhR) signaling pathway (AID 743085);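 further: HG2L7.5c1 human HepG2 liver cells with stably integrated DRE-driven firefly reporter; nearly all actives have a fitted effect of over 15% in size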
Details: HepG2 AhR-luc (HG2L7.5c1), luciferase, 24 h; series mostly up to 70.3 µM; activation: at the top concentration
Procedure, shortened: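 Reporter assay in engineered HepG2 line HG2L7.5c1, whose plasmid carries twenty dioxin responsive elements upstream of firefly luciferase. Treatment lasted 24 h at 37C; ONE-Glo luminescence gauged induction.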

Sequence of Aryl hydrocarbon receptor (Homo sapiens) (P35869 whole entry, looked up): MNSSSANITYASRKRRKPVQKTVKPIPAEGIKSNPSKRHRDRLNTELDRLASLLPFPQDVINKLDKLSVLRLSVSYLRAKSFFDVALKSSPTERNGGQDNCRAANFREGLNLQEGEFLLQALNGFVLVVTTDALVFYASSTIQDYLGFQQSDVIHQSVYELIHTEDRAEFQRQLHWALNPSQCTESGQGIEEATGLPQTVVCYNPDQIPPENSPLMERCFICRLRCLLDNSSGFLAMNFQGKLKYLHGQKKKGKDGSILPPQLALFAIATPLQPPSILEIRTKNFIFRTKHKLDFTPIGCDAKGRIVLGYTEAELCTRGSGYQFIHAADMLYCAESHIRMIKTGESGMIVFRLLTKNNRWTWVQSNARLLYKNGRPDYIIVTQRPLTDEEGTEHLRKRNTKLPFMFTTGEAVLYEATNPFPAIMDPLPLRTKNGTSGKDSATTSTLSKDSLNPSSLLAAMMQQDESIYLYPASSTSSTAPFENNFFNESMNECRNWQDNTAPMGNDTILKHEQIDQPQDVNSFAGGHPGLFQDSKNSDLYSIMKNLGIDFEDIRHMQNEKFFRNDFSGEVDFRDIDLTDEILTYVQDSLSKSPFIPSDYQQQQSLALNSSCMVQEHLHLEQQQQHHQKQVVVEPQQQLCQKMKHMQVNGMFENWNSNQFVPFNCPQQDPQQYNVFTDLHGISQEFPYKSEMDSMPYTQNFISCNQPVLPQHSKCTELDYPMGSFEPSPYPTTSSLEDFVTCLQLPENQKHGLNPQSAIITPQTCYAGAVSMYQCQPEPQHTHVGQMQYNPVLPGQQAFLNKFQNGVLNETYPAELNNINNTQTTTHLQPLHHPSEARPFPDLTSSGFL

SMILES | activation | Potency
CC1CC(C)C(=O)C1=O (centres undefined) | -1.38% (inactive) | 
CCCCCCCCN | 1.03% (inactive) | 
C=CC(=O)[O-].C=CC(=O)[O-].[Zn+2] | -2.34% (inactive) | 
CC(C)=CCC1C(=O)N(c2ccccc2)N(c2ccccc2)C1=O | -1.3% (inactive) | 
CO/N=C(/C(=O)N[C@@H]1C(=O)N2C(C(=O)O)=C(COC(N)=O)CS[C@H]12)c1ccco1 |  | inactive
Cc1ccc(OC(=O)c2ccccc2O)cc1 | 1.25% (inactive) | 
O=C(O)CCC(=O)C(=O)O |  | inactive
C=C1c2cccc(O)c2C(O)=C2C(=O)[C@]3(O)C(O)=C(C(N)=O)C(=O)[C@@H](N(C)C)[C@@H]3[C@@H](O)[C@H]12 | -0.0762% [at 32.5 µM] (inactive) | 
CC(C)C=O | 3.96% [at 95 µM] (inactive) | 
CN1C(C(=O)Nc2ccccn2)=C(O)c2sccc2S1(=O)=O | 3.42% [at 32.5 µM] (inactive) | 
CCC(OCCCOC)OC(C)=O (centres undefined) | -0.492% [at 95 µM] (inactive) | 
